Hits are enriched below; roughly 7.7% of the tested compounds scored in any of these assays.
Giardia FBPA inh: inhibitors of Giardia lamblia fructose-1,6-bisphosphate aldolase; A8B2U2; purified Giardia FBPA; Potency, µM (doses to about 59.6 µM), for inactives: at the highest dose activity, negative = inhibition, actives largely listed as inhibitors; 290,000 compounds, 0.71% hits; AID 2451; also: potency is read from the fitted curve at half-maximal effect; nearly all actives have a fitted effect of over 55% in size
Target sequence (A8B2U2 whole entry, looked up): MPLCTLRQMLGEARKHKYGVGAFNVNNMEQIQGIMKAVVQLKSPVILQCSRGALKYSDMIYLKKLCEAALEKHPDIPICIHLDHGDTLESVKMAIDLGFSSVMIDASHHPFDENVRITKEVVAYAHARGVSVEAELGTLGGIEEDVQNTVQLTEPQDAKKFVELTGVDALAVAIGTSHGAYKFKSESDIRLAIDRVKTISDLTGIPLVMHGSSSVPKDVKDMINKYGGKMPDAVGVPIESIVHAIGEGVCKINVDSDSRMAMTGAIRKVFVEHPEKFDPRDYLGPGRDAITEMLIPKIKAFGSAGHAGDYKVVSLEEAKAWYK
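Giardia FBPA (40 nM reagent) was preincubated 10 min at RT with compound (up to 57.5 uM final), then substrate plus GAPDH/TPI/NAD/arsenate coupling system with diaphorase/resazurin was added; resorufin fluorescence (525/598 nm) was read after 20 min.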
Tb PYK inh: inhibitors of Trypanosoma brucei pyruvate kinase; Q57TT1; TbPYK enzyme, Kinase-Glo Plus ATP luminescence, 45 min; Potency, µM (highest dose often 76.8 µM), for the others: at the highest dose activity, negative = inhibition, most hits filed as inhibitors; 410,000 compounds, 0.12% hits; also: potency is read from the fitted curve at half-maximal effect; nearly all actives have a fitted effect of over 50% in size
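Quantitative HTS: titrated library compounds versus trypanosomal pyruvate kinase in TEA buffer (pH 7.2) containing KCl, MgCl2, BSA and Tween-20. Reactions were initiated with ADP, 130 uM final. Kinase-Glo Plus luminescence was read after 45 min at RT.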
FMDV antiviral: foot and mouth disease virus antiviral activity. AID 1159524. FMDV antiviral cell-based qHTS. 410,000 compounds, 1.2% hits. Potency, µM (doses to about 57.9 µM), for inactives: at the highest dose activity change, negative = inhibition, hits mostly inhibitors; calls by dose curve; tested in HEK293T cells; also: read-out not given here; potency is read from the fitted curve at half-maximal effect; nearly all actives have a fitted effect of over 45% in size
HCMV inh: inhibitors of human cytomegalovirus. HFF cells, HCMV-luciferase reporter, 72 h; hits give low values. 410,000 compounds, 4.5% hits. AID 1259415. activity change, negative = inhibition, % at 57.5 µM; in the data active = activity change below about -60%; inconclusive = no clear call, values can overlap the other calls; inactive = above about -39%
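Two compound doses tested in HFFs infected with HCMV-luciferase, MOI 1 PFU/cell, 72 h at 37C. Lysate luminescence read with OneGlo; data normalized against buffer-only and 10uM Salinomycin inhibitor controls.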
Sm TGR inh: inhibitors of Schistosoma mansoni thioredoxin glutathione reductase; purified TGR, DTNB reduction, TNB absorbance 405 nm; Potency, µM (doses to about 114 µM), for the others: at the top dose activity change, negative = inhibition, actives largely listed as inhibitors; 360,000 compounds, 3% hits; AID 485364; also: potency is read from the fitted curve at half-maximal effect; nearly all actives have a fitted effect of over 60% in size
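TGR 20 nM + NADPH 100 uM (dispensed conc.), cpd preinc 15 min RT; start with NADPH (500 uM addition) then DTNB (15 mM addition). Kinetic TNB absorbance, 405 nm filter. Four-parameter Hill fit across titration.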
RE007 growth inh: less growth of the S. pombe RE007 Vpr strain; S. pombe RE007 Vpr strain, BacTiter-Glo ATP luminescence, 24 h; Potency, µM (highest dose often 92.2 µM), without a hit: at the top dose activity change, negative = less growth, most hits filed as inhibitors; 360,000 compounds, 0.21% hits; active = well fitted falling curve with a large enough effect; inconclusive = small, poorly fitted or top-dose-only effect; inactive = no such curve, though single readings can be large or run the other way; also: potency is read from the fitted curve at half-maximal effect; nearly all actives have a fitted effect of over 50% in size
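Fission yeast strain RE007, carrying one chromosomally integrated HIV-1 vpr copy, was seeded at OD 0.01 in PMG+AL medium with 23 nL pinned compound. After 24 h at 30 °C and 99% humidity, viability was read by BacTiter-Glo luminescence.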
* marks the source's active call; other numbers are inactive results; ? = inconclusive; . = not tested or not shown; [ ] = dose if it differs, or a comment. Unless noted, calls follow the shape of the dose curve; as a rule, active = well fitted curve in the direction sought with a large enough effect; inconclusive = small, poorly fitted or top-dose-only effect, or another doubt; inactive = no such curve, though single readings can be large; an effect the other way counts as inactive or inconclusive. % is scaled to controls: 0 for no effect and ±100 for the full control effect.

SMILES	Giardia FBPA inh	Tb PYK inh	FMDV antiviral	HCMV inh	Sm TGR inh	RE007 growth inh
CCOC(=O)Cn1c2c(c(=N)c3c1CCC3)CCCC2	-3%	5%	-15%	?	3%	1%
Cc1ccc(C(=O)/C=C/c2ccc(Br)cc2)o1	0%	6%	-22%	31	0%	-20%
COc1ccc(-c2nc(S(=O)(=O)c3ccc(C)cc3)c(N3CCCCC3)o2)cc1	.	3%	37%	-7	10µM*	.
CC(=O)c1ccc(-c2cc(F)cc3c2OC(CNC(=O)Cc2cn4ccsc4n2)C3)s1 (stereo unspecified)	.	.	7%	.	.	.
Cc1cc(C(=O)COC(=O)c2ccc(O)cc2O)c(C)n1-c1ccc(OC(F)F)cc1	.	-2%	?	-63*	-11%	4%
CC1=CC(c2ccccc2)n2nc(NC(=O)CCCC(=O)O)nc2N1 (stereo unspecified)	-8%	3%	-15%	16	20µM*	10%
Oc1ccccc1CNc1ccc2c(c1)OCCO2	-10%	-22%	30%	?	?	-9%
Cc1c(Nc2cc(N3CCOCC3)c3nonc3c2[N+](=O)[O-])c(=O)n(-c2ccccc2)n1C	0%	.	.	.	18µM*	.
O=C1CCCC2=C1C1O[C@](CCCCN3C(=O)c4ccccc4C3=O)(Cc3ccccc31)O2	-10%[12.9 µM]	.	.	.	-8%[22.9 µM]	.
Cc1ccc(S(=O)(=O)c2c(Nc3ccc(C)c(C)c3)sc(C(=O)c3ccc4c(c3)OCO4)c2N)cc1	.	-6%	22%	-4	-9%	.
COc1ccc(NS(=O)(=O)c2ccc(NC(=S)NC(=O)c3ccc(Br)cc3)cc2)nn1	-6%	-2%	6%	21	40µM*	3%
Cc1cc(C)c(OCC(=O)N(Cc2ccc(N(C)C)cc2)CC2CCCO2)c(C)c1 (stereo unspecified)	.	-19%	5%	-19	0%	.
O=C(C1=C(O)C(=O)N(CCN2CCOCC2)C1c1cccs1)c1cc2ccccc2o1 (stereo unspecified)	.	0%	28%	.	.	-8%
O=C(/C=C/c1ccco1)Nc1ccc(C(=O)N2CCOCC2)cc1	1%	-20%	-4%	-16	13µM*	-10%
Cc1cc(/C=C2\C(=O)NC(=O)N(Cc3ccccc3Cl)C2=O)c(C)n1-c1ccc(C(=O)O)cc1	0%	-7%	?	-26	?	28%
COc1cccc(CNC(=O)CSc2cc(C)[nH]c(=O)n2)c1	.	2%	17%	5	4%	.
CN(CC1(C)CCCO1)S(=O)(=O)c1ccc(Cl)c(S(N)(=O)=O)c1 (stereo unspecified)	.	0%	.	.	.	.
COc1cc(CNc2ccc(N3CCCCC3)cc2)ccc1OCC(=O)NC(C)(C)C	-8%	-8%	?	-86*	?	?
Cc1cc(O)c(C(c2ccccc2)N2CCCCC2)c(=O)n1Cc1ccco1 (stereo unspecified)	.	-2%	-28%	10	10µM*	.
CC1CC=CC2C1C(=O)N(Cc1ccccc1)C2c1ccc2ccccc2c1C=Cc1ccccc1 (stereo unspecified)	2%	.	.	.	.	.
COc1ccc(S(=O)(=O)c2cn(C)c3ccc(C)cc3c2=O)cc1	.	3%	35%	2	1%	.
COc1cccc(/C=N/NC(=O)c2cc3c(OC)cccc3[nH]2)c1O	0%	-13%	-9%	-75*	3%	8%
CC1(C(=O)O)CCC2(C)CCC3(C)C(=CC(=O)C4C5(C)CCC(O)C(C)(C)C5CCC43C)C2C1 (stereo unspecified)	.	-10%	.	.	.	.
CC1CCN(C(=O)c2[nH]cnc2C(=O)N(C)Cc2ccccc2)CC1	.	4%	1%	-62*	-17%	-3%
COc1ccc(S(=O)(=O)/N=C2\C=C(Nc3ccc(O)cc3)C(=O)c3ccccc32)cc1	?	-27%	7.9µM*	-99*	-3%	-21%
SMILES	Giardia FBPA inh	Tb PYK inh	FMDV antiviral	HCMV inh	Sm TGR inh	RE007 growth inh
CCCC[n+]1ccn(-c2nc3ccccc3nc2[N-]S(=O)(=O)c2ccccc2)c1	0%	-4%	.	20	-15%	5%
c1cncc(Nc2c3ccccc3nc3ccccc23)c1	0%	-2%	-18%	-86*	-3%	-1%
COc1ccc(-n2nnnc2SCC(N)=O)cc1	4%	4%	3%	-5	-8%	-1%
O=C(O)[C@H]1CCCN(CCC=C(c2ccccc2)c2ccccc2)C1	3%	.	.	.	.	.
Nc1ccc2c3c(ccc([N+](=O)[O-])c13)CC2	.	-4%	-26%	-69*	.	?
CN(Cc1ccccc1)S(=O)(=O)c1ccc2[nH]c3c(c2c1)CCCCC3	.	-2%	-9%	20	0%	.
NCCCCC(NC(=O)C1CCCN1C(=O)C1CSSCC(N)C(=O)NC(Cc2ccccc2)C(=O)NC(Cc2ccccc2)C(=O)NC(CCC(N)=O)C(=O)NC(CC(N)=O)C(=O)N1)C(=O)NCC(N)=O (stereo unspecified)	.	5%	.	.	.	.
Cn1c(=O)c2[nH]c(=S)n(Cc3ccccc3)c2n(C)c1=O	.	16µM*	-11%	-8	.	12%
O=C(/C=C/c1ccco1)N1CCN(S(=O)(=O)c2cccc([N+](=O)[O-])c2)CC1	.	-13%	-27%	-2	.	8%
Cc1ccccc1C(=O)Nc1cccc(NC(=O)c2ccc(-c3ccc(Br)cc3)o2)c1	6%	-7%	?	-96*	38%	-9%
CCn1c2ccccc2c(=O)c2ccccc21	3%	-3%	-12%	-29	5%	-14%
COc1ccc(/C=C/C(=O)C(C(N)=O)=C2SCCS2)cc1	4%	-3%	15%	-101*	6%	-3%
COc1ccc(-c2cc(-c3ccc(OC)cc3)[nH]n2)cc1	-7%	1%	37%	-1	9%[11.4 µM]	-24%
CCN(CC)C1=CC(=O)OC12CCCCC2	-13%	-10%	-17%	25	1.6µM*	-5%
CN(/N=C/c1ccc(O)cc1O)c1nc(-c2ccccc2)cc(-c2ccccc2)n1	4%	-21%	-4%	-62*	6%	2%

From PubChem BioAssay
